# LmPK activator: boosts Leishmania mexicana pyruvate kinase activity; AID 1722; activity change, negative = inhibition, % at 57.5 µM; 290,000 tested, under 10 active; purified LmPK, Kinase-Glo ATP luminescence, 1 h; calls by dose curve
# Target sequence (Q27686 whole entry, looked up): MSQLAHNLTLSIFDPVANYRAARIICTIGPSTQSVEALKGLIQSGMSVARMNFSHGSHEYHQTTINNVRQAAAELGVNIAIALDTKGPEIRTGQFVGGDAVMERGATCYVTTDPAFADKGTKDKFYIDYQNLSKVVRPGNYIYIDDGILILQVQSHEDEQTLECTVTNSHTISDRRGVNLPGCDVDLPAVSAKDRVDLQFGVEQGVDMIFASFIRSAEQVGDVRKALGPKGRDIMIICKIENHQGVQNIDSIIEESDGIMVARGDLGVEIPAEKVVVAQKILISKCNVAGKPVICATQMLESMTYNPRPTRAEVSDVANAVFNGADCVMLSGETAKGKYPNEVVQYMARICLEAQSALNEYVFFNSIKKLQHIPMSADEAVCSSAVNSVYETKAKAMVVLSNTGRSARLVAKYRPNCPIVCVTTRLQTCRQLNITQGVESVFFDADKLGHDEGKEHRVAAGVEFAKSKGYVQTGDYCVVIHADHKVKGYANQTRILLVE
#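 Coupled luminescent assay: ATP produced by LmPK (0.1 nM) from ADP (0.1 mM, ~10-fold below Km) and PEP (0.5 mM, at Km) after 1 h RT, detected with Kinase-Glo. Data scaled between no-enzyme and uninhibited controls.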
# Numbers without * were called inactive; [ ] = dose if it differs, or a comment. A selection follows.
SMILES,LmPK activator
COc1ccc(C(=O)NN/C(=N/S(=O)(=O)c2ccc(C)cc2)c2ccccc2)cc1,-35
CC1(C)Oc2ccc(NC(=O)C3COc4ccccc4O3)cc2O1 (configuration not stated),-46
COCCCn1c(=S)[nH]c2sc3c(c2c1=O)CCCS3,-40
CC12CCC(=O)N1C(C(=O)Nc1nnc(SCc3ccccc3F)s1)CS2 (configuration not stated),-37
O=C(O)C1Nc2c(O)cc(Cl)c([N+](=O)[O-])c2C2C=CCC12 (configuration not stated),-31
CC(C)OC(=O)Nc1ccc2c(c1)N(C(=O)N1CCN(C)CC1)c1ccccc1CC2,-47
CCCc1ccc(C(=O)/C=C/N(C)C)cc1,-34
Cc1nc2cc(NC(=O)Nc3ccccc3Cl)ccc2n1C,-41
O=C(O)CSc1ccc(NC(=O)Nc2ccccc2F)cc1,-87
CCn1c(=O)c2c(n3c(=S)[nH]nc13)-c1ccccc1CC21CCCCC1,-61
O=C(O)/C=C/c1cnn(-c2ccccc2)c1,-53
CCOC(=O)N1CCN(Cc2nnc(-c3ccccc3C)o2)CC1,-115
CC(=O)c1cn(Cc2ccccc2)c(=O)[nH]c1=O,-37
COc1cc([N+](=O)[O-])c(OC)cc1SCc1n[nH]c(=S)n1-c1ccc(F)cc1,-40
C=CCN1C(=O)/C(=c2\sc3nc(=O)c(Cc4ccc(OC)c(OC)c4)nn3c2=O)c2ccccc21,-44
Cc1cc(/C=N/Nc2nc(N)ncc2[N+](=O)[O-])c(C)n1-c1ccccc1F,-60
C/C(=N/OC(=O)c1ccc(C(F)(F)F)cc1)c1oc(C)nc1C,-40
O=C1CSC(=S)N1N1C(=O)c2cccc([N+](=O)[O-])c2C1=O,-32
CC(C)c1cc2c(c(O)c1O)[C@@]13CCCC(C)(C)C1CC2OC3=O (some centres not stated),-83
Oc1ccc(N2CCN(Cc3cc4c(cc3Br)OCCO4)CC2)cc1,-42
CS/C(Nc1cc(Cl)ccc1Cl)=C(/C#N)C(=O)c1ccco1,-95
CCc1ccc(NC(=O)c2ccccc2SC)cc1,-45
COc1ccc2nc(/N=C/c3c(C)[nH]n(-c4ccc(C)cc4)c3=O)sc2c1,-81
O=c1c2ccccc2cnn1Cc1n[nH]c(=S)n1-c1ccccc1Cl,-43
COc1ccc(/C=N/NC(=O)c2ccc[nH]2)cc1,-35
SMILES,LmPK activator
CN=c1scc(-c2ccc(F)cc2)n1/N=C/c1ccc(O)c(O)c1,-54
CNc1nnc(-c2ccc(N(C)C)cc2)s1,-41
CCc1ccc(C(=O)COC(=O)c2n[nH]c3ccccc23)cc1,-45
CCc1nc2sc3c(O)cc(=O)[nH]c3c2cc1C,-37
[O-][n+]1c2ccccc2[n+]([O-])c2cc(O)ccc21,-38
Cn1c(-c2sc3ccccc3c2Cl)n[nH]c1=S,-30
Clc1ccccc1N/N=C/c1ccc2c(c1)OCO2,-39
COc1cc(-c2n[nH]c(=S)n2/N=C/c2cccn2C)cc(OC)c1OC,-88
Fc1ccc(-n2nnc(-c3nccs3)n2)cc1,-71
O=C(N/N=C/c1ccccc1OCC(=O)N1CCCC1)C(=O)Nc1ccccc1F,-51
O=C(c1ccc2c(c1)OCCCO2)c1cccs1,-37
CCOc1ccc(-n2cc(-c3ccc(OC)c(OC)c3)[nH]c2=S)cc1,-41[11.5 µM]
CCCCC(CC(O)COCCC)c1n[nH]c(=S)n1-c1ccccc1 (configuration not stated),-46
Cn1cc(Cl)c(-c2n[nH]c(=S)n2C2CCCCC2)n1,-69
O=C(Nc1ccc2[nH]ccc2c1)c1ccc(F)cc1,-36
S=c1[nH]nc([C@@H]2C[C@H]2c2ccccc2)n1-c1ccccc1Cl,-68
Cn1c(=O)[nH]c(=O)c2c1[nH]c(=S)n2Cc1ccc(Cl)cc1,-50
c1ccc(-c2nc(-c3nccc4ccccc34)oc2-c2ccccc2)cc1,-30
CCOc1ccc(NC(=O)Nc2cccnc2)cc1,-85
CC(C)Cn1c(C23CC4CC(CC(C4)C2)C3)n[nH]c1=S,-64
Cc1ccc(C)c(-n2c(-c3csc(C)c3C)n[nH]c2=S)c1,-79
O=C(Nc1nc2c(F)cc(F)cc2s1)c1ccccn1,-56
COc1ccc(/C=N/Nc2ncccc2[N+](=O)[O-])c(OC)c1,-68
O=C1c2ccccc2NC(c2ccc(O)c(O)c2)N1c1ccccc1Cl (configuration not stated),-34
CC(=O)N/C(=C\c1ccccc1)C(=O)OCc1cc(C)ccc1C,1
SMILES,LmPK activator
Cc1cccc2nc(COc3ccc(-c4ccccc4)cc3)cn12,-73
CCc1ccc(C2=NN(C(C)=O)C(c3ccco3)C2)cc1 (configuration not stated),-60
CCCNC(=O)Cn1sc2nc(C)cc(C)c2c1=O,-35
Cc1ccccc1OCC(=O)Nc1ccccc1-c1ccccc1,-39
COc1ccc(-c2cc(C(=O)Nc3cccc(O)c3)no2)cc1,-30
Cc1cccc2c1c1ccc3c(c1n2C)C(=O)C=CC3=O,-30
Cc1ccc(-n2c(CCc3ccccc3)n[nH]c2=S)cc1C,-82
CC(C)n1c(=S)[nH]c2cc(Cl)ccc21,-51
O=C(NC(=S)N1CCOCC1)c1cc2ccccc2o1,-31
N#Cc1c(Cl)nsc1NN,-41
Cc1ccc(-n2c(-c3c(-c4ccccc4)noc3C)n[nH]c2=S)cc1,-76
OCc1c[nH]c(=S)n1CCOc1cccc(C(F)(F)F)c1,-35
O=C(NNc1cc(Br)c(O)c(Br)c1)c1ccccc1,-38
c1ccc(-c2ncc(-c3ccn[nH]3)s2)cc1,-42
COc1ccc(/C=C2\N=C(SC)N(C)C2=O)cc1,-49
Cc1cc(N2C(=O)C=CC2=O)c([N+](=O)[O-])cc1C,-32

# Compound activity from PubChem.
